DUX4 txn inh: blocks DUX4-driven transcriptional activation; 293T-iDUX4 ZSCAN4-Gaussia luciferase reporter, 24 h; hits give low values; activity change, negative = inhibition, % (no concentration beside the values); 37,000 compounds, 0.8% hits;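 active = mean inhibition of at least 10% in the main channel, exceeding the control channel by a set limit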;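 note: 0% = median of neutral control wells and -100% = median of positive control wells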
* hit, by the source's call; ! = not active in a repeat. The sample as a whole holds a higher share of hits than the screen did.

SMILES	DUX4 txn inh
C[C@@H]1CN([C@@H](C)CO)C(=O)CCCn2nncc2CO[C@@H]1CN(C)Cc1ccc(C(=O)O)cc1	2.7
CCNC(=O)C[C@H]1CC[C@@H]2[C@H](COC[C@H](O)CN2C(=O)c2cc(Cl)cc(Cl)c2)O1	-2.8
Fc1ccccc1-c1ccc(C2[C@@H]3CN(Cc4ccccc4)C[C@H]2N3)cc1 (stereo not given in full)	-24.5*!
O=C(Cc1ccccc1)N1CC[C@@H]2[C@@H](CO)Nc3ccc(-c4ccccc4F)cc3[C@@H]21	8.5
O=S(=O)(c1ccccc1)N1CCCCN2[C@H](CO)[C@H](c3ccc(C#CC4CCCC4)cc3)[C@@H]2C1	22.9
COCC(=O)Nc1ccc2c(c1)[C@@H]1C[C@@H](CC(=O)NCc3ccccc3F)O[C@@H](CO)[C@@H]1O2	1.0
O=S(=O)(c1ccc(-c2ccccc2)cc1)N1C[C@@H]2N[C@H](C1)C2c1ccc(-c2ccncc2)cc1 (stereo not given in full)	-32.8*
O=C(c1cccc(F)c1)N1CC[C@@H]2[C@H](CO)Nc3ccc(C#CC4CC4)cc3[C@@H]21	5.6
CN1CCCCN2[C@H](C1)[C@H](c1ccc(C#Cc3ccccc3F)cc1)[C@@H]2CO	-6.2
O=C(c1cccc(F)c1)N1CC[C@@H]2[C@H]1c1cc(-c3cccc(F)c3)ccc1N[C@@H]2CO	2.3
CC(C)CC#Cc1ccc([C@H]2[C@@H](CO)N3C(=O)CN(C(=O)Cc4ccccc4)C[C@H]23)cc1	-2.6
O=S(=O)(c1ccccc1F)N1C[C@@H]2N[C@H](C1)C2c1ccc(-c2cncnc2)cc1 (stereo not given in full)	-14.3*
O=C(C[C@@H]1C[C@H]2c3cc(NC(=O)Cc4ccncc4)ccc3O[C@H]2[C@@H](CO)O1)NCc1cccc(F)c1	3.8
O=C(c1cccnc1)N1CC[C@@H]2[C@H]1c1cc(C#Cc3cccnc3)ccc1N[C@@H]2CO	-18.4*
COC(=O)C[C@@H]1CC[C@@H]2[C@@H](COc3ccc(NC(=O)c4cccc(F)c4)cc3C(=O)N2C)O1	-0.2
CCCNC(=O)C[C@@H]1CC[C@@H]2[C@H](COC[C@H](O)CN2C(=O)c2ccccn2)O1	2.6
O=C(c1ccncc1)N1CC2(C1)[C@H](c1ccccc1)[C@H](CO)N2CC1CCCC1	-5.3
C/C=C/c1cccc(-c2nc(C(=O)NCc3ccc(OC)cc3)cc3c2[C@@H](CCO)N([S@](=O)C(C)(C)C)C3)c1	-4.8
COc1ccc(CN2CC3(CCN(C(=O)c4ccccc4)CC3)c3c([nH]c4cc(OC)ccc34)[C@@H]2CO)cc1	-1.8
O=C([C@H]1[C@H](CO)[C@H]2Cn3c(ccc(-c4ccccc4F)c3=O)[C@@H]1N2C(=O)C1CC1)N1CCOCC1	1.5
COc1ccc(C#Cc2ccc([C@H]3[C@H]4CN(Cc5ccccc5F)CCCCN4[C@H]3CO)cc2)cc1	-21.4*
COCC#Cc1ccc([C@@H]2[C@H](CO)N3C(=O)CN(C(=O)c4ccncc4)C[C@@H]23)cc1	5.4
COc1ccc2c3c([nH]c2c1)[C@@H](CO)N(C(=O)CN1CCOCC1)CC31CN(C)C1	-0.2
CNC[C@H]1OCc2ccccc2-c2c(n(C)c3ccccc23)C(=O)N([C@@H](C)CO)C[C@@H]1C	8.1
CN(C)CCCNC(=O)C[C@@H]1C=C[C@@H](NC(=O)Cc2cccnc2)[C@H](CO)O1	3.2
SMILES	DUX4 txn inh
Cc1cccc(S(=O)(=O)N2CCCCN3[C@H](CO)[C@@H](c4ccc(C#C[C@@H](C)O)cc4)[C@H]3C2)c1	11.5
COc1ccc2c3c(n(C)c2c1)[C@@H](CO)N(C(=O)c1ccccc1)CC31CCN(CC2CC2)CC1	-2.2
Cc1cccc(S(=O)(=O)N2CCCCN3[C@H](CO)[C@H](c4ccc(-c5ccncc5)cc4)[C@H]3C2)c1	-7.5
COc1ccccc1-c1ccc([C@H]2[C@@H](CO)N3CCCCN(C(=O)NC4CCCC4)C[C@H]23)cc1	-23.0*
CCC(=O)N1C[C@@H](C)[C@@H](OC)CN(C)C(=O)c2cc(NC(=O)c3cc(C)on3)ccc2OC[C@@H]1C	-1.2
CCCC(=O)N1CCC2(CC1)CN(Cc1nccs1)[C@H](CO)c1[nH]c3cc(OC)ccc3c12	-1.4
OC[C@H]1Nc2ccc(-c3cccc(F)c3)cc2[C@@H]2[C@H]1CCN2Cc1ccc(F)cc1	-24.4*
Cc1noc(C)c1NC(=O)N[C@@H]1CC[C@H](CC(=O)N2CCN(C)CC2)O[C@@H]1CO	-2.1
COCC(=O)N1[C@@H](C#N)[C@@H](c2ccccc2-c2ccccc2F)[C@@H]1CO	9.9
COc1ccc2c3c(n(C)c2c1)[C@H](CO)N(C)CC31CN(C(=O)C2CCC2)C1	22.5
COc1cccc(CN2[C@@H](CO)[C@@H](c3ccccc3)C23CN(Cc2ccccc2OC)C3)c1	-38.2*
CN(C)C(=O)C[C@@H]1CC[C@H]2[C@@H](COC[C@H](O)CN2Cc2ccc(C(F)(F)F)cc2)O1	4.2
O=C(C1CCCC1)N1CC2(C1)[C@H](c1ccccc1)[C@@H](CO)N2C(=O)NC1CCCC1	-4.9
COc1ccc2c3c([nH]c2c1)[C@H](CO)N(C(=O)Nc1ccc(F)cc1)CC31CN(CC2CC2)C1	1.9
Cc1cccc(S(=O)(=O)N2CCCCN3[C@@H](CO)[C@H](c4ccc(-c5ccncc5)cc4)[C@@H]3C2)c1	-5.4
C[C@H]1CCCCO[C@@H](CN(C)C(=O)C2CCCCC2)[C@@H](C)CN([C@@H](C)CO)C(=O)c2cc(N(C)C)ccc2O1	0.8
COc1cccc(S(=O)(=O)N2CCCCN3[C@H](CO)[C@H](c4ccc(C#CC5CC5)cc4)[C@@H]3C2)c1	-0.8
O=S(=O)(c1ccccc1)N1CCCCN2[C@H](C1)[C@H](c1ccc(C#Cc3cccnc3)cc1)[C@@H]2CO	-45.3*
OC[C@@H]1Nc2ccc(-c3cccc(F)c3)cc2[C@@H]2[C@H]1CCN2Cc1ccncc1	1.0
COc1ccc2c3c([nH]c2c1)[C@@H](CO)N(C(=O)Cc1ccccc1)CC31CN(C(=O)Nc2ccccc2F)C1	10.7
COc1ccc(CN2CC3(CN(C(=O)c4ccccc4)C3)c3c([nH]c4cc(OC)ccc34)[C@@H]2CO)cc1	-51.3*
CN(C)C(=O)c1ccc(-c2ccc(C3[C@@H]4CN(Cc5cccnc5)C[C@H]3N4)cc2)cc1 (stereo not given in full)	3.8
C[C@@H]1CCCCO[C@H](CN(C)C(=O)c2ccccc2)[C@@H](C)CN([C@H](C)CO)C(=O)c2cc(NC(=O)C3CCCCC3)ccc2O1	1.9
C[C@H]1CN([C@@H](C)CO)C(=O)c2cccc(N(C)C)c2O[C@@H]1CN(C)S(=O)(=O)c1cccs1	0.8
COc1ccc2c3c(n(C)c2c1)[C@H](CO)N(C(=O)C1CCCC1)CC31CCN(C(=O)CC2CC2)CC1	6.4
CO[C@H]1CC[C@H]2CCOc3c(C#N)cccc3C(=O)N(C)C[C@H](C)C(=O)N(C)C[C@H]1O2	2.4
O=C([C@@H]1N[C@@H]2c3ccc(-c4ccccc4F)c(=O)n3C[C@@H]2[C@H]1CO)N1CCCCC1	5.2
N#Cc1cccc(-c2ccc3c(c2)[C@@H]2[C@@H](CCN2Cc2cncnc2)[C@@H](CO)N3)c1	-5.1
C[C@@H]1CN([C@@H](C)CO)C(=O)c2ccccc2-c2ccccc2CO[C@@H]1CN(C)Cc1ccc(O)cc1	-0.1
COc1cccc(NC(=O)N2CC(=O)N3[C@H](CO)[C@@H](c4ccc(C#CC5CCCCC5)cc4)[C@@H]3C2)c1	5.0

Source: PubChem BioAssay
